Source: PubChem (The Scripps Research Institute Molecular Screening Center)
hcDAF12 agonist: H. contortus DAF-12 activation, primary screen; activation, % at 6.8 µM; HEK293 hcDAF-12 lit1-tk-luc reporter, luminescence; 0% DMSO, 100% Δ7-dafachronic acid; AID 652067; actives 1.4% (n = 370,000);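 active means activation above the mean of all tested compounds plus 3 SD, cut at about 5.5% in these data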
DAX1 inh-1: inhibitors of DAX1 repression of SF-1 activated StAR promoter; inhibition, % at 6.8 µM; HEK293T StAR-luciferase reporter, SF-1/DAX-1 repression relief; actives 1.1% (n = 370,000);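 active means inhibition above the mean over all tested compounds plus 3 SD, cut at about 3.6% in these data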;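 further: higher inhibition means more luminescence from relief of DAX-1 repression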
DAX1 inh-2: NR0B1 (DAX1) inhibition | P51843 | HEK293 Gal4-DAX1 luciferase reporter, luminescence | inhibition, % at 6.75 µM | actives 0.99% (n = 340,000) | AID 504766;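 active means inhibition above the mean over all tested compounds plus 3 SD, cut at about 4.2% in these data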;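 further: inhibition shows as a rise in luminescence from relieved DAX1 repression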
Target sequence (P51843 207-470 limits assumed): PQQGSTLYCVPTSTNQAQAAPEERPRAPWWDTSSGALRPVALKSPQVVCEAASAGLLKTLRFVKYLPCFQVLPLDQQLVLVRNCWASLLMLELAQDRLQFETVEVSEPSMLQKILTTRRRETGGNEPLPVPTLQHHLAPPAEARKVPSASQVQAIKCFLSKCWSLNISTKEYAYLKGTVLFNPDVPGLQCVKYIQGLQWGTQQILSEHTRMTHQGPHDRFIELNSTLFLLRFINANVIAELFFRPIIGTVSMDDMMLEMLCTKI
ssDAF-12 act: activators of S. stercoralis DAF-12 nuclear receptor. actives 1% (n = 370,000). activation, % at 6.8 µM. HEK293 ssDAF-12/GRIP1 lit1-tk-luc reporter, luminescence; % of 3 µM dafachronic acid response;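 active means activation above the mean over all tested compounds plus 3 SD, cut at about 0.9% in these data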
hgDAF12 agonist: hgDAF-12 agonism, primary luciferase screen; HEK293 GAL4-hgDAF12 UAS-luciferase reporter, agonist luminescence; normalized to butyrate control; activation, % at 6.8 µM; actives 1.8% (n = 370,000); AID 687014;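 active means activation above a cutoff set at the mean of all screened compounds plus 3 SD, cut at about 10% in these data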
AHR activator: activates the human aryl hydrocarbon receptor; P35869; AHR-responsive luciferase reporter cells, luminescence; activation, % at 5 µM; actives 2.5% (n = 320,000); in the data active means activation above about 47%
Large screens that a line does not name were inactive. Compounds with a hit are over-represented: about 5.7% of the library has one in this group of screens.

O=C(COc1ccc(CO)cc1Cl)Nc1ccc(F)cc1	hgDAF12 agonist 11
COc1cccc(/C(O)=C2\C(=O)C(=O)N(c3ccccn3)C2c2ccccc2OC)c1 (stereo not drawn)	none
CCn1c(SCC(=O)N/N=C(/C)c2ccncc2)nc2ccccc21	none
COc1ccc(N2CCN(Cc3nc(-c4ccccc4)no3)CC2)cc1	none
NC(=Nc1ccc(Br)cc1)c1ccccc1	none
COC(=O)c1cc(S(=O)(=O)NCc2cccc(OC)c2)cn1C	DAX1 inh-2 5.3
CCCC[C@H](C(=O)N(CC)c1ccccc1)[C@@H](O)c1ccc(Cl)cc1	none (no result: DAX1 inh-2, AHR activator)
Cc1c(N=Cc2ccc(O)c(Br)c2)cccc1[N+](=O)[O-]	hcDAF12 agonist 6.1, ssDAF-12 act 1.1
CC(Oc1cccnc1[N+](=O)[O-])C(=O)Nc1ccc(Cl)cn1 (stereo not drawn)	AHR activator 56.3
Cc1ccc(C(=O)NC(=S)N(C)C2CCCCC2)cc1	hgDAF12 agonist 11
Cc1ccc(/C=N/NC(=O)c2cc(C)oc2C)cc1	none (no result: DAX1 inh-2)
O=C(Oc1ccc2ccccc2c1Cl)N1CCCCCC1	DAX1 inh-1 4.1
CC(=O)Nc1ccc(O)c(-c2nc3ccccc3s2)c1	hgDAF12 agonist 14, AHR activator 72
Cc1cccc(NC(=O)Nc2cc(C)cc(C)n2)c1	hgDAF12 agonist 13
O=C(Cn1nnc(-c2ccccc2Cl)n1)N1CCCCC1	DAX1 inh-2 4.6
CCOC(=O)c1c(C)oc2c1c1c(c3ccccc32)OCN(Cc2cccnc2)C1	none (no result: hcDAF12 agonist, DAX1 inh-1, ssDAF-12 act, hgDAF12 agonist, AHR activator)
COc1ccc(CC(=O)Nc2cccc(-c3cn4ccccc4n3)c2)cc1	DAX1 inh-2 5.4
CC(=O)COC(=O)C1CCN(S(=O)(=O)c2cc([N+](=O)[O-])ccc2Cl)CC1	DAX1 inh-2 4.3
Clc1ccc(C(c2nnnn2C2CCCC2)N2CCSCC2)cc1 (stereo not drawn)	none
Cc1ccccc1/C=N/Nc1ncnc2nc[nH]c12	none
c1ccc(CCN(Cc2ccccc2)C2CCN(C3CCCC3)CC2)cc1	none
O=C(O)c1ccc(NN=Cc2cc(=O)[nH]c(=O)[nH]2)cc1	none (no result: AHR activator)
COc1ccc(NC(=O)NNC(=O)c2ccc3ccccc3c2O)c(OC)c1	none
CSc1cccc(NC(=S)N(CCC(C)C)C(C)c2ccncc2)c1 (stereo not drawn)	DAX1 inh-2 4.7
O=[N+]([O-])/C=C1/CCCCCN1	none
COc1cccc(CNc2nc3cc(-c4ccc(C(=O)N5CCN(C)CC5)cc4)sc3c(=O)n2C)c1	none (no result: DAX1 inh-2, AHR activator)
CCC(C)C(=O)Nc1nc(C)c(-c2csc(Nc3ccc(Cl)cc3)n2)s1 (stereo not drawn)	AHR activator 51
Cc1sc(NC(=O)c2ccco2)c(C(Nc2ccccn2)c2ccccc2)c1C (stereo not drawn)	hgDAF12 agonist 11.0
c1ccc(Cc2cc(-c3ccccc3)on2)cc1	DAX1 inh-2 5.5
Nc1ccccc1SCC(=O)N1CCc2ccccc21	none
CC1(C)C(=O)C=C(N2CCCCC2)c2ccccc21	none (no result: AHR activator)
COc1ccc2c3n([n+]([O-])c2c1)CCN=C3c1ccc(C)cc1	hcDAF12 agonist 5.6, ssDAF-12 act 1.1
O=c1cc(-c2ccc3c(c2)OCCO3)oc2ccc(Cl)cc12	hgDAF12 agonist 12
CN(C)c1ccc(C(CNS(=O)(=O)c2ccc(F)cc2)c2c[nH]c3ccccc23)cc1 (stereo not drawn)	AHR activator 57
COc1ccc(C(CNC(=O)c2cccc(NS(=O)(=O)c3ccccc3)c2)N(C)C)cc1 (stereo not drawn)	none
Cc1ccc(C(=O)C=CC=Cc2ccccc2)cc1	DAX1 inh-2 4.5 (no result: AHR activator)
O=c1c2ccccc2cnn1Cc1n[nH]c(=S)n1-c1ccc(F)cc1	none
CC1CC(C(O)c2ccccn2)C(=O)C(C(O)c2ccccn2)C1 (stereo not drawn)	ssDAF-12 act 2.0 (no result: AHR activator)
Cc1ccc2c(nc3s/c(=C\c4ccc(-c5ccccc5C(=O)O)o4)c(=O)n32)c1C	none
N/C(=N\NC(=O)Nc1ccc(Cl)cc1)c1ccccn1	hcDAF12 agonist 5.6
Cc1ccc(S(=O)(=O)Nc2cccc(-c3ccc(N4CCCCCC4)nn3)c2)c(C)c1	DAX1 inh-1 4.1
O=C(Nc1nnc(-c2cccs2)s1)c1cccc(F)c1	AHR activator 55.9
COc1ccc(CNC(=O)CSc2ccsc2[N+](=O)[O-])cc1	ssDAF-12 act 1.3
COc1ccc(S[C@]2(C(=O)N(C)C)CC(=O)N(S(=O)(=O)c3ccc(F)cc3)[C@@H]2c2ccc(OC)cc2)cc1	none (no result: DAX1 inh-2, AHR activator)
Cc1cc(Cl)c2oc(C(=O)N(CCO)Cc3ccccc3)c(C)c2c1	DAX1 inh-2 8.1
O=C1Nc2cnc(Cl)nc2Nc2ccc(Cl)cc21	none (no result: DAX1 inh-2, AHR activator)
Cc1nn(C)c(C)c1NC(=O)CCl	ssDAF-12 act 1.2
COc1cccc(C=O)c1OCCN1C(=O)c2ccccc2C1=O	none (no result: AHR activator)
CCc1ccccc1NC(=O)CN(C)C(=O)CSc1nn(-c2ccc(F)cc2)c(=S)s1	none
O=C(NCCc1ccccc1)C1CCC(Cn2c(=O)c3ccccc3n(Cc3cccc(Cl)c3)c2=O)CC1 (stereo not drawn)	DAX1 inh-2 6.0
N=c1n(CCCOc2ccccc2Cl)c2ccccc2n1CC(N)=O	none
COc1ccc2[nH]c3c(=O)n(N)c(C)nc3c2c1	none
O=C(CN1CCCCC1)NNc1nc(-c2ccccc2)c2cc(Br)ccc2n1	none
CC(C)Nc1ncnc2c1ncn2[C@H]1CN(Cc2ccco2)C[C@@H](CO)O1	none (no result: DAX1 inh-2, AHR activator)
Cc1nc(-c2ccccc2)sc1C(=O)O	none
C[C@H]1[C@@H](NC(=O)Cc2ccsc2)CC[C@@]23CCCN2C(=O)CCC[C@@H]13	ssDAF-12 act 2.6 (no result: DAX1 inh-1, DAX1 inh-2, AHR activator)
Cc1cc(NC(=O)c2ccc(Cl)cc2)no1	hgDAF12 agonist 11
O=C(NCC1CCCO1)c1nn2c(C(F)(F)F)cc(-c3cccs3)nc2c1Cl (stereo not drawn)	ssDAF-12 act 0.9
Cc1ccc(Nc2c([N+](=O)[O-])ccc3nonc23)cc1C	none
Cc1cc(C)n(/N=C/c2c[nH]c3ccccc23)c(=O)c1	hcDAF12 agonist 6.5
CN(C)c1ccc(C=C2SC(=S)NC2=O)cc1	none (no result: AHR activator)
Cn1cnc(S(=O)(=O)Nc2ccc(OC(F)(F)F)cc2)c1	DAX1 inh-2 5.5
Cc1cccc(N/N=C/c2ccccc2O)c1	AHR activator 65.0
Cc1ccc(-c2cc(N)n(-c3ccc(C)cc3)n2)cc1	AHR activator 51.8
CN1CCN(S(=O)(=O)c2ccc(NC(=O)Cc3ccc([N+](=O)[O-])cc3)cc2)CC1	none
